# Source: PubChem (University of Pittsburgh Molecular Library Screening Center)
# The entries come from a sample that favours hits as a whole.
# HIV RNase H inh – inhibitors of HIV-1 reverse transcriptase RNase H. inhibition, % at 10 µM. RT-RNase H RNA/DNA duplex cleavage, fluorescence. AID 565. actives 1.9% (n = 65,000). P04585; in the data active means inhibition above about 50%
# * hit, by the source's call.
SMILES,HIV RNase H inh
Cc1ccc(C)c(SCC(=O)OCC(=O)c2ccco2)c1,-22
Nn1c(SCC(=O)Nc2ccc(F)cc2)nnc1-c1cccnc1,7
CCCCCCn1c(O)c(C=NC2CCCCC2N)c(=O)[nH]c1=O (stereo not drawn),51*
Cc1nn(C)c(C)c1NC(=O)CN1CCC(O)(c2ccc3c(c2)OCO3)CC1,5
CCCCC(=O)Nc1ccc(NC(=O)C2CC2)nc1,3
Cc1cc(C)c(S(=O)(=O)N2CCCCC2)c(C)c1-n1ncnn1,-16
Cn1c(=O)c2c(nc(SCCCO)n2Cc2ccccc2Cl)n(C)c1=O,-26
O=C(CCCn1c(=S)[nH]c2ccc(Br)cc2c1=O)N1CCN(c2ccccn2)CC1,-4
COc1ccc(-n2nnnc2SCC(N)=O)cc1,-9
CCS(=O)(=O)C(=C1NCCO1)S(=O)(=O)CC,-11
CC(C)Oc1ccc(C(=O)NC2CCS(=O)(=O)C2)cc1 (stereo not drawn),1
COc1ccc(N2CCN(C(c3ccccc3OC)c3nnnn3Cc3ccco3)CC2)cc1 (stereo not drawn),51*
C/C(=N\O)C(=O)C(CN1CCCCC1)CN1CCCCC1,51*
O=C(COC(=O)Cc1cccs1)Nc1ccccc1,-19
Cc1onc(-c2ccccc2Cl)c1C(=O)OCC(=O)N1CCCc2ccccc21,-49
CCc1nnc(NCC(=O)N2CCc3ccccc32)s1,55*
CCOc1cccc(-c2nnc3sc(-c4cc(OC)c(OC)c(OC)c4)nn23)c1,-3
Cc1nnc2sc(-c3ccc(NC(=O)c4ccc(-c5ccc(Cl)cc5Cl)o4)cc3)nn12,50*
Cc1ccc(N(C(=O)C2CCCO2)C2C=CS(=O)(=O)C2)cc1Cl (stereo not drawn),-3
Cc1ccc(-c2cc(C(=O)NCc3ccco3)c3ccccc3n2)o1,-19
CCC(=O)Nc1ccc(-c2nnc(SCC(=O)NCC3CCCO3)n2C)cc1 (stereo not drawn),-16
COCCN1C(=O)C(=O)/C(=C(/O)c2ccc(OCC(C)C)cc2)C1c1cccnc1 (stereo not drawn),1
Cc1cc(NC(=O)c2ccc(S(=O)(=O)N3CCCC3)cc2)nc2c1c(=O)oc1ccccc12,72*
CNC(=O)CN(C#N)c1nc(N(C)C)nc(N(C)C)n1,-16
O=C(c1ccc2nc(N3CCOCC3)sc2c1)N1CCCC1,-3
SMILES,HIV RNase H inh
C=CCNC1=C(Cl)C(=O)N(c2ccccc2Cl)C1=O,-1
Cn1nc(-c2ccc(N3CCOCC3)c(NC(=O)COc3ccccc3)c2)c2ccccc2c1=O,-3
CCOC(=O)N1CC=C2C(C#N)=C(N)C(C#N)(C#N)[C@H](c3ccccc3OCC)[C@H]2C1,29
CCOc1ccc(-c2nnc3sc(COc4ccccc4)nn23)cc1,-10
Cc1ccc(NC(=O)c2oc3ccccc3c2NC(=O)c2ccc3c(c2)OCO3)cc1,14
CC(C)CNc1oc(-c2ccc(F)cc2)nc1C#N,-23
CCOc1ccccc1NC(=O)c1c(NC(=O)CNCc2ccco2)sc2c1CCC2,72*
N#Cc1ccsc1NC(=O)c1ccccn1,-9
Cc1cc(C)cc(OC(=O)N2CCOCC2)c1,-16
COC(=O)c1ccc(CSc2ccc3nnc(-c4ccc(OC)c(OC)c4)n3n2)o1,-15
CCC(Sc1ccc(C(=O)O)cc1)C(=O)O (stereo not drawn),57*
CCOC(=O)c1ccccc1NC(=O)c1ccc(Cl)c(S(=O)(=O)N2CCOCC2)c1,-11
CC1CN(C(=O)Cc2ccc(-c3ccccc3)cc2)CC(C)O1 (stereo not drawn),-16
Cc1cc(C)n(-c2nnc(C)c(=O)[nH]2)n1,-3
CCC(C)c1ccc(O)c(NC(=O)c2cncc(Br)c2)c1 (stereo not drawn),3
O=c1c2nnn(Cc3ccccc3)c2ncn1-c1ccccc1,1
CCN(CCCNC(=O)CN(C)S(=O)(=O)c1cccc2nsnc12)c1ccccc1,-15
CCC(=O)NC1(C(F)(F)F)C(=O)Nc2c1c(=O)[nH]c(=O)n2Cc1ccco1 (stereo not drawn),1
CCC(c1nnnn1C(C)(C)C)N1CCN(c2cc(Cl)ccc2C)CC1 (stereo not drawn),-4
O=C(CSc1ncnc2c1oc1ccccc12)NCc1ccc(F)cc1,8
CCN1C(=O)C(O)(C2COC(C)(C)CC2=O)c2cc(Br)ccc21 (stereo not drawn),3
Cc1cc2c(=O)n(CC(=O)NCC(=O)N3CCN(Cc4ccccc4)CC3)cnc2s1,-7
Cc1ccccc1-n1c(C)nc2ccccc21,-19
COc1ccc(C(=O)COC(=O)CCCn2c(=O)oc3ccccc32)cc1,-82
COc1ccccc1CCn1cnc2c3cc(C)ccc3n(C)c2c1=O,7
SMILES,HIV RNase H inh
CCOC(=O)c1c(NC(=O)c2cccs2)sc(C(=O)N2CCOCC2)c1C,-24
CC(=O)Nc1nnc(-c2ccc3c(c2)CCCC3)o1,-63
CCN(C(=O)c1cccc(F)c1)c1ccccc1C,-3
O=C(NC1CCCCCC1)c1cccs1,-2
CNC(=O)c1cc2cccc(OC)c2oc1=O,13
COc1cccc(N2C(=O)C3C(C2=O)C2C=CC3C23CC3)c1 (stereo not drawn),4
CC(C)CC1C(C#N)=C(N)SC(N)=C1C#N,51*
O=C(Nc1nnc(-c2ccccc2)o1)c1nc2ccccc2s1,66*
CC1(c2ccc3c(c2)OCO3)NC(=O)N(CC(=O)Nc2ccc(N3CCOCC3)cc2)C1=O (stereo not drawn),2
COc1ccc(-c2oc(/N=C/N3CCOCC3)c(C#N)c2-c2ccc(OC)cc2)cc1,17
N#CC1=C2SCN(Cc3ccco3)CN2C(=O)CC1c1cccc2ccccc12 (stereo not drawn),57*
O=C(O)CCc1ccc(-c2cccs2)n1NC(=O)c1ccc(O)cc1,51*
Cc1cc(C)c2c(n1)nn1c(N3CCN(c4ccccc4C)CC3)cc(C)nc21,13
Cc1ccc(C2N(c3cccc(Cl)c3)C(=O)C3CCCN32)o1 (stereo not drawn),-19
C=CC(=C)CC(NC)c1ccccc1 (stereo not drawn),51*
COc1ccc(-n2nnnc2S(=O)(=O)Cc2ccc(C(=O)O)cc2)cc1,63*
O=C(Cn1c(SCC(=O)NC2CCCC2)nnc1-c1ccncc1)Nc1ccc2c(c1)OCO2,-5
COc1ccccc1NC(=O)COc1ccc(CO)cc1Cl,-77
COc1ccc(-c2nnc(NC(=O)c3cc(Cl)ccc3Cl)o2)cc1,0
O=C(c1ncc[nH]1)c1ccccc1C(=O)N1CCOCC1,-1
Cc1ccc(NC(=O)CCSc2nnnn2-c2ccc3c(c2)OCO3)cc1C,-22
c1ccc2c(-c3nc4ncccc4o3)cccc2c1,-20
CCC(Sc1nc(=O)cc(N)n1-c1ccccc1)C(=O)Nc1ccc(Cl)cn1 (stereo not drawn),-6
COC(=O)c1ccccc1NC(=O)N1CCN(C(=O)c2ccco2)CC1,-22
O=C(c1cc(S(=O)(=O)N2CCCCC2)ccc1F)N1CCCCC1,9
COc1cc(C(=S)N2CCCC2)cc(Cl)c1O,71*
